# In PubChem BioAssay AID1159580 (chemical genetic matrix, 2015):
# The whole screen tested about 5,500 compounds, of which about 2,000 (36%) were called active. Another 18% or so got no clear call; they are omitted. The list shows a part of the results. A number with no mark means an inactive call. Cut-off read from the data, not from the text of the source: active = normalized growth mostly below about 0.91 (no sharp cut-off); inconclusive = no clear call, values can overlap the other calls; inactive = mostly above about 0.92.
# Test: chemical genetic growth profiling, strain panel (AID 1159580);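 note: tested at 20 µM; growth read once vehicle control cultures reached saturation at 30 °C; 1 = growth at the plate median or of vehicle wells; lower values mean less growth of the strain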
# Settings: S. cerevisiae deletion strains, growth OD
compound,measurement,setting,value
COc1c(-c2coc3cc4c(cc3c2=O)CC(O)C(C)(C)O4)ccc2c1C=CC(C)(C)O2 (centres undefined),normalized growth,"locus YAL021C, strain ccr4, hits give low values",0.992
same,normalized growth,"locus YAL026C, strain drs2, hits give low values",0.978
same,normalized growth,"locus YAL030W, strain snc1, hits give low values",0.996
same,normalized growth,"locus YBL061C, strain skt5, hits give low values",0.983
same,normalized growth,"locus YBR009C, strain hhf1, hits give low values",0.97
same,normalized growth,"locus YBR023C, strain chs3, hits give low values",0.983
same,normalized growth,"locus YBR171W, strain sec66, hits give low values",0.973
same,normalized growth,"locus YBR231C, strain swc5, hits give low values",0.989
same,normalized growth,"locus YBR279W, strain paf1, hits give low values",0.989
same,normalized growth,"locus YCL011C, strain gbp2, hits give low values",0.992
same,normalized growth,"locus YCL016C, strain dcc1, hits give low values",0.986
same,normalized growth,"locus YCL069W, strain vba3, hits give low values",0.97
same,normalized growth,"locus YCR088W, strain abp1, hits give low values",0.979
same,normalized growth,"locus YDL005C, strain med2, hits give low values",0.972
same,normalized growth,"locus YDL040C, strain nat1, hits give low values",0.987
same,normalized growth,"locus YDR001C, strain nth1, hits give low values",0.979
same,normalized growth,"locus YDR069C, strain doa4, hits give low values",1
same,normalized growth,"locus YDR137W, strain rgp1, hits give low values",0.902
same,normalized growth,"locus YDR159W, strain sac3, hits give low values",0.973
same,normalized growth,"locus YDR195W, strain ref2",1.05
same,normalized growth,"locus YDR297W, strain sur2, hits give low values",0.978
same,normalized growth,"locus YDR334W, strain swr1, hits give low values",0.958
same,normalized growth,"locus YDR335W, strain msn5, hits give low values",0.974
same,normalized growth,"locus YDR392W, strain spt3, hits give low values",0.829
same,normalized growth,"locus YEL003W, strain gim4, hits give low values",0.99
same,normalized growth,"locus YEL037C, strain rad23, hits give low values",0.973
same,normalized growth,"locus YEL061C, strain CIN8 (second series), hits give low values",0.98
same,normalized growth,"locus YER015W, strain faa2, hits give low values",0.991
same,normalized growth,"locus YER016W, strain bim1, hits give low values",0.992
same,normalized growth,"locus YER111C, strain swi4, hits give low values",0.973
same,normalized growth,"locus YER155C, strain BEM2 (second series), hits give low values",0.967
same,normalized growth,"locus YFR010W, strain ubp6, hits give low values",0.989
same,normalized growth,"locus YGL167C, strain pmr1, hits give low values",0.969
same,normalized growth,"locus YGL173C, strain kem1, hits give low values",0.989
same,normalized growth,"locus YGL227W, strain vid30, hits give low values",0.992
same,normalized growth,"locus YGL240W, strain doc1, hits give low values",0.979
same,normalized growth,"locus YGL253W, strain hxk2, hits give low values",0.983
same,normalized growth,"locus YHR013C, strain ard1, hits give low values",0.954
same,normalized growth,"locus YHR027C, strain rpn1, hits give low values",1
same,normalized growth,"locus YHR030C, strain SLT2, hits give low values",0.932
same,normalized growth,"locus YHR079C, strain IRE1, hits give low values",0.929
same,normalized growth,"locus YHR142W, strain chs7, hits give low values",0.942
same,normalized growth,"locus YJL092W, strain hpr5, hits give low values",0.99
same,normalized growth,"locus YJL095W, strain BCK1 (second series), hits give low values",0.983
same,normalized growth,"locus YJL095W, strain BCK1, hits give low values",0.94
same,normalized growth,"locus YJL115W, strain asf1, hits give low values",0.971
same,normalized growth,"locus YJL129C, strain trk1, hits give low values",0.887
same,normalized growth,"locus YJL154C, strain vps35, hits give low values",0.97
same,normalized growth,"locus YJL164C, strain tpk1, hits give low values",0.974
same,normalized growth,"locus YJL166W, strain qcr8, hits give low values",0.979
same,normalized growth,"locus YJL187C, strain SWE1, hits give low values",0.991
same,normalized growth,"locus YJR066W, strain TOR1, hits give low values",0.865
same,normalized growth,"locus YKL160W, strain elf1, hits give low values",0.992
same,normalized growth,"locus YKR026C, strain gcn3, hits give low values",0.957
same,normalized growth,"locus YKR091W, strain srl3, hits give low values",0.992
same,normalized growth,"locus YLL001W, strain dnm1, hits give low values",0.991
same,normalized growth,"locus YLL026W, hits give low values",0.989
same,normalized growth,"locus YLL041C, strain sdh2, hits give low values",1.01
same,normalized growth,"locus YLR027C, strain aat2, hits give low values",0.996
same,normalized growth,"locus YLR113W, strain HOG1, hits give low values",0.996
same,normalized growth,"locus YLR221C, strain rsa3, hits give low values",0.991
same,normalized growth,"locus YLR258W, strain gsy2, hits give low values",0.965
same,normalized growth,"locus YLR262C, strain YPT6 (second series), hits give low values",0.877
same,normalized growth,"locus YLR320W, strain mms22, hits give low values",0.962
same,normalized growth,"locus YLR342W, strain FKS1, hits give low values",0.98
same,normalized growth,"locus YLR357W, strain rsc2, hits give low values",0.967
same,normalized growth,"locus YLR370C, strain arc18, hits give low values",0.995
same,normalized growth,"locus YLR384C, strain iki3, hits give low values",0.976
same,normalized growth,"locus YML120C, strain ndi1, hits give low values",1.01
same,normalized growth,"locus YMR058W, strain fet3, hits give low values",0.993
same,normalized growth,"locus YMR125W, strain sto1, hits give low values",0.988
same,normalized growth,"locus YMR129W, hits give low values",0.982
same,normalized growth,"locus YMR205C, strain PFK2, hits give low values",0.961
same,normalized growth,"locus YMR231W, strain pep5, hits give low values",0.963
same,normalized growth,"locus YNL071W, strain lat1, hits give low values",0.975
same,normalized growth,"locus YNL183C, strain NPR1, hits give low values",0.922
same,normalized growth,"locus YNL209W, strain ssb2, hits give low values",1
same,normalized growth,"locus YNL248C, strain rpa49, hits give low values",0.971
same,normalized growth,"locus YNL322C, strain KRE1 (second series), hits give low values",1.02
same,normalized growth,"locus YNR049C, strain mso1, hits give low values",0.99
same,normalized growth,"locus YOR001W, strain rrp6, hits give low values",0.973
same,normalized growth,"locus YOR070C, strain gyp1, hits give low values",0.992
same,normalized growth,"locus YOR080W, strain dia2, hits give low values",0.994
same,normalized growth,"locus YOR083W, strain WHI5, hits give low values",0.978
same,normalized growth,"locus YOR106W, strain vam3, hits give low values",0.962
same,normalized growth,"locus YOR231W, strain MKK1, hits give low values",0.94
same,normalized growth,"locus YOR265W, strain rbl2, hits give low values",0.98
same,normalized growth,"locus YOR270C, strain vph1, hits give low values",0.608 (active)
same,normalized growth,"locus YOR290C, strain snf2, hits give low values",0.955
same,normalized growth,"locus YPL051W, strain arl3, hits give low values",0.972
same,normalized growth,"locus YPL078C, strain atp4, hits give low values",0.972
same,normalized growth,"locus YPL106C, strain sse1, hits give low values",1.01
same,normalized growth,"locus YPL240C, strain hsp82, hits give low values",0.982
same,normalized growth,"locus YPL256C, strain CLN2, hits give low values",0.922
